Tau FP inhib: tau fibrillization inhibition (FP). P10636. Potency, µM (top dose mostly 57.7 µM), without a hit: top-dose activity, negative = inhibition, actives largely listed as inhibitors. K18 P301L tau heparin fibrillization, Alexa594 FP, 6 h. AID 1468. 280,000 compounds, 0.39% hits; further: nearly all actives have a fitted effect of over 55% in size
Target sequence (P10636 561-689 P618L limits assumed): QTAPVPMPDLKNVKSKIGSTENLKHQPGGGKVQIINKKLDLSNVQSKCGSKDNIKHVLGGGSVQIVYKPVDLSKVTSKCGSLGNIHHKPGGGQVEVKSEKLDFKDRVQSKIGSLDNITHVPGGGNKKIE
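Human K18 P301L fragment (15 uM unlabeled plus 0.24 uM Alexa 594-labeled) in 100 mM sodium acetate pH 7 with compound, aggregation induced by 20 uM heparin for 6 hr at 37 C. ThT (30 uM) added for 1 hr, then Alexa 594 FP read.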
Tau fluor counter: counter-screen for tau fibril formation inhibitors | Potency, µM (series often up to 57.7 µM), for the others: top-dose activity change, negative = decrease | tau K18 P301L Alexa594 fluorescence, heparin fibrillization | 280,000 compounds, 0.93% hits; further: nearly all actives have a fitted effect of over 55% in size
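Human tau K18 P301L (15 uM unlabeled, 0.24 uM Alexa 594-labeled) in 100 mM sodium acetate pH 7 with 20 uM heparin, 6 hr at 37 C. ThT 30 uM added, 1 hr ambient; Alexa 594 FP and total fluorescence read at 555/632 nm.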
NPSR antag: antagonists of human neuropeptide S receptor cAMP signaling. 220,000 compounds, 1% hits. Q6W5P4. Potency, µM (series often up to 38.3 µM), for the others: at the highest dose activity change, negative = inhibition, actives largely listed as inhibitors. AID 1461. CHO-NPSR cells, cAMP TR-FRET, antagonist mode; further: nearly all actives have a fitted effect of over 50% in size
Target sequence (Q6W5P4 whole entry, looked up): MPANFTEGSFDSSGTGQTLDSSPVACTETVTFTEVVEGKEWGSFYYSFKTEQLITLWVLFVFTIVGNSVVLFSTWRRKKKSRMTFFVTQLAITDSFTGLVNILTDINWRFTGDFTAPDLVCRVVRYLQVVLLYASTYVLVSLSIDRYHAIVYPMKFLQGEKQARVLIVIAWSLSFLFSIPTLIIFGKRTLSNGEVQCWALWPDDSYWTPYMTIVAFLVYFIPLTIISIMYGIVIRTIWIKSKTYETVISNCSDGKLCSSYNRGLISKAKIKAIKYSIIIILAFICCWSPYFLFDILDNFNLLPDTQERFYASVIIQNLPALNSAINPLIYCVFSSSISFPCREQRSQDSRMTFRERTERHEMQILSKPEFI
Tau fibril ThT: blocks human tau fibril formation measured by thioflavin T; P10636; recombinant tau K18 P301L (four-repeat tau fragment), heparin-induced fibrillization, ThT fluorescence; Potency, µM (series often up to 57.4 µM), inactives show top-dose activity, negative = inhibition, hits mostly inhibitors; 270,000 compounds, 2.1% hits; AID 1460; further: nearly all actives have a fitted effect of over 55% in size
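K18 P301L tau (15 uM + 0.24 uM Alexa 594-tagged), heparin 20 uM, NaOAc pH 7, 6 h 37 C; ThT 30 uM, 1 h RT, ex 450/em 510 nm.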
HPGD inh: blocks human HPGD enzyme activity; purified HPGD, NADH fluorescence kinetic, PGE2 substrate; Potency, µM, without a hit: top-dose activity change, negative = inhibition, most hits filed as inhibitors; 150,000 compounds, 4.3% hits; AID 894; active means well fitted inhibition curve with a large enough effect, not every such curve was filed as active; inconclusive means small, poorly fitted or top-dose-only effect, or another doubt; inactive means no such curve, though single readings can be large or run the other way
Target sequence (P15428 whole entry, looked up): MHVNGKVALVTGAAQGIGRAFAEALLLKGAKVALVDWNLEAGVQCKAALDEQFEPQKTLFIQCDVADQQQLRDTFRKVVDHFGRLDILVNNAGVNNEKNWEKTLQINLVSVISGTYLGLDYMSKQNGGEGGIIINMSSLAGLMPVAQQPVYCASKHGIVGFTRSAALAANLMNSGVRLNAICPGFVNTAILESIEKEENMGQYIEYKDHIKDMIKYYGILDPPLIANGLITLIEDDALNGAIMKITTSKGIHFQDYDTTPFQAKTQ
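NADH formation kinetics: reaction with 30 uM PGE2 and 1 mM NAD+ (final), 20 nM enzyme, Tris-HCl pH 8 with Tween 20, after 15 min compound preincubation at room temperature. Fluorescence change, last versus first of five reads.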
ALDH1A1 block: inhibitors of human aldehyde dehydrogenase 1A1; P00352; Purified ALDH1A1, NADH fluorescence, propionaldehyde substrate; Potency, µM (highest dose often 75.3 µM), for inactives: top-dose activity, negative = inhibition, actives largely listed as inhibitors; 220,000 compounds, 7.3% hits; active means well fitted inhibition curve with a large enough effect, not every such curve was filed as active; inconclusive means small, poorly fitted or top-dose-only effect, or another doubt; inactive means no such curve, though single readings can be large or run the other way;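 further: plate controls were no enzyme wells and a reference inhibitor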
* marks the source's active call; other numbers are inactive results; ? = inconclusive; . = not tested or not shown; [ ] = remark or other dose. Only some compounds are listed: those with a hit (about 9.5% of all), similar ones and a draw of the others. Unless noted, the call rests on the fitted dose curve; in most records, active means well fitted curve in the direction sought with a large enough effect; inconclusive means small, poorly fitted or top-dose-only effect, or another doubt; inactive means no such curve, though single readings can be large; an effect the other way counts as inactive or inconclusive. Unless noted, on the % scale 0 is the no-effect control and ±100 the full control effect; potency means the concentration at half of the fitted maximal effect.

SMILES	Tau FP inhib	Tau fluor counter	NPSR antag	Tau fibril ThT	HPGD inh	ALDH1A1 block
CCOC(=O)N1CCN(c2cc(=O)n(-c3ccc(Br)cc3)c(=O)[nH]2)CC1	2.6%	-10.2%	-1.8%[46.1 µM]	?	1.2%	4.4%
CC(C)=N[C@H](C(=O)O)C(C)(C)S	.	.	.	.	-6.2%	?
COc1cc(NC(=O)CCN2CCN(Cc3ccccc3)CC2)cc(OC)c1	-0.3%	-3.7%	-3.1%[46.1 µM]	-0.2%	-5.9%	11.2µM*
CC(C)(C)c1ccc(-c2nnc3sc(-c4ccncc4)nn23)cc1	10.6%	-0.9%	-25.5%[46.1 µM]	-9.7%	?	12.6µM*
CC1=NC(=O)C(N=Nc2cccc(C(=O)O)c2)N1c1ccccc1 (stereo unspecified)	4.5%	-15.1%	-16.2%[46.1 µM]	15.8µM*	-5.3%	?
Cc1cc(NC(=O)c2coc(=O)c(Br)c2)ccc1C(C)C	-8.7%	-22.7%	?	?	.	?
NC(=O)c1c(NC(=S)Nc2ccccc2)sc2c1CCCC2	7.9%	?	-10.3%	?	.	7.94µM*
COc1cccc(C2=CC(c3ccccc3)n3ncnc3N2)c1 (stereo unspecified)	-5.3%	-7.0%	-4.6%[46.1 µM]	2.5%	?	?
CCN(CC(=O)Nc1c(C(=O)OC)[nH]c2ccc(C)cc12)c1ccc2c(c1)OCO2	-2.0%	?	-12.7%[46.1 µM]	?	.	14.1µM*
Cc1ccc(C(NC(=O)N2CC(C)OC(C)C2)C(Cl)Cl)cc1F (stereo unspecified)	8.4%	4.3%	-7.5%	2.7%	-7.5%	10µM*
Nc1nc(Cl)nc2c1ncn2[C@@H]1O[C@H](COP(=O)(O)OP(=O)(O)OP(=O)(O)O)[C@H](O)[C@H]1O	-3.3%	-0.3%	?	-4.9%	-5.5%	-5.2%
CCOc1ccc(N2C(=O)CC(N3CCOCC3)C2=O)cc1 (stereo unspecified)	6.6%	-4.3%	-14.0%[46.1 µM]	-2.0%	-9.2%	?
CC(=O)OCc1cnc(C)c2oc(=O)c(C(=O)Nc3cccc(F)c3)cc12	1.5%	-13.0%	.	-16.5%	.	.
Cc1ccccc1CNC(=O)c1cccc(NC(=O)N2CCSc3ncccc32)c1	-3.8%	2.6%	.	4.5%	.	.
CCC(=O)N1CCc2cc(Br)cc(S(=O)(=O)CCC(=O)N(C)c3cccc(C)c3)c21	-2.7%	-10.3%	.	-8.2%	.	.
Cc1ccc(NC(=O)CNc2ccccc2CN(C)C2CCCCC2)cc1	3.1%	-14.8%	-20.2%	-3.5%	.	20µM*
Cc1cc2c(=O)oc(-c3ccc(F)cc3)nc2s1	7.7%[2.34 µM]	5.3%[2.34 µM]	-5.7%	4.3%	.	15.8µM*
O=C(Nc1ccccc1)N1CCCC2(CCN(C(=O)c3cnccn3)CC2)C1	.	.	.	.	-5.3%	8.9%
COc1ccc(S(=O)(=O)N(C)c2ccc(C(N)=O)cc2)cc1	12.3%	-0.5%	-7.0%[46.1 µM]	-5.3%	-7.1%	-5.3%
CN(C)c1ccc(NS(=O)(=O)c2ccc(-c3csnn3)cc2)cc1	-1.6%	14.6%	31.0%	13.0%	.	8.91µM*
O=c1c2c3c(sc2nc2n1CCCCC2)CCCCC3	-6.5%	-17.1%	-3.0%[46.1 µM]	-16.1%	?	?
CCc1ccc(NC(=O)CSc2nnc(Cc3cccn3C)n2-c2ccc(OC)cc2)cc1	?	-16.3%	-28.5%[46.1 µM]	?	-8.7%	?
Cc1ccc(S(=O)(=O)C2(C(=O)Nc3nccs3)CC2)cc1	-2.2%	-0.8%	3.8%[46.1 µM]	2.0%	-12.9%	-8.3%
C=CCn1c(SCC(=O)N2CCOCC2)nc2scc(-c3ccco3)c2c1=O	-10.1%	-11.5%	-19.0%[46.1 µM]	?	-17.6%	17.8µM*
COC(=O)N1CC=CC1(C)C(=O)O (stereo unspecified)	-8.9%	-8.7%	.	-0.6%	-5.9%	4.5%
SMILES	Tau FP inhib	Tau fluor counter	NPSR antag	Tau fibril ThT	HPGD inh	ALDH1A1 block
CCN(Cc1ccccc1)C(=O)Cn1cc(S(=O)(=O)Cc2cccc(Cl)c2)c2ccccc21	2.2%	-21.1%	.	-7.0%	.	.
O=C1COc2ccc(C(=O)CSc3nnc(-c4cccs4)n3Cc3ccccc3)cc2N1	-19.9%	-12.1%	-20.6%[46.1 µM]	?	-23.8%	?
Fc1c(F)c(F)c(N/N=C/c2c[nH]c3ccccc23)c(F)c1F	?	7.08µM*[quencher]	-16.2%[46.1 µM]	12.6µM*	-4.0%	31.6µM*
COc1ccccc1N/N=C/c1ccc2c(c1)OCO2	4.0%	?	3.5%	?	15.8µM*	?
Cc1ccc(-c2nc(N)sc2-c2ccc(C)cc2)cc1	-13.8%	14.1µM*[quencher]	?	?	.	-5.5%
CC(C)CN1CN(Cc2ccccc2)CNC1=S	-0.2%	2.1%	-1.4%[46.1 µM]	1.5%	3.0%	-3.3%
O=C(O)c1ccc(N/N=C/C=C/c2ccccc2[N+](=O)[O-])cc1	11.6%	-26.2%	-14.9%	12.6µM*	.	?
CNc1ccc(Br)cc(C(=O)/C=C/c2cccc(OC)c2)c1=O	-16.0%	?	9.2%[46.1 µM]	11.2µM*	7.94µM*	14.1µM*
CC1(C)CC(=O)C2=C(C1)N(N1CCOCC1)C(N)=C(C#N)C2c1cccs1 (stereo unspecified)	-5.7%	-3.2%	-3.3%	2.1%	-11.4%	9.1%
Cc1cccc(N=Nc2c(C)[nH]n(C(N)=S)c2=O)c1C	9.6%	-9.3%	-15.4%	7.94µM*	.	17.8µM*
COc1ccc(/C=N/NC(=O)CO/N=C(\C)c2cccs2)cc1	-2.6%	-25.3%	-25.7%[46.1 µM]	?	-19.9%	22.4µM*
O=C(Cc1ccc(Cl)cc1)NCC(c1cccs1)S(=O)(=O)c1ccc(F)cc1 (stereo unspecified)	-10.8%	-17.2%	.	-5.4%	.	.
CCCCNC(=O)CCCN1C(=O)CCn2nc(-c3cccn3C)cc21	7.3%	8.3%	.	5.8%	.	.
O=C(c1cccc(Cl)c1)C1CCCN(C(=O)c2ccoc2)C1 (stereo unspecified)	-9.6%	-3.9%	3.1%	-2.2%	.	-4.3%
C=CSc1sc(Cl)c(N(C)C)c1[N+](=O)[O-]	?	-20.2%	-0.7%	?	.	7.94µM*
Cc1ccc(CSc2nnc([C@@H](N)C(C)C)o2)cc1	2.3%	-9.6%	.	-7.2%	.	.
COc1cccc(-n2c(CN3CCN(c4ccccc4)CC3)nc3ccc([N+](=O)[O-])cc3c2=O)c1	3.4%	-20.8%	-5.8%	-1.3%	-12.7%	28.2µM*
COc1ccc(NC(=S)NCCSc2ccc(Cl)cc2)c(OC)c1	1.2%	3.4%	-21.8%[46.1 µM]	5.3%	15.8µM*	20µM*
Cc1ccc(C(=O)OCC(=O)c2ccc(Cl)s2)s1	-11.9%	-23.9%	-8.2%[46.1 µM]	-11.4%	15.8µM*	?
CCCCN1C(=O)C(O)(CC(=O)c2ccco2)c2cc(Br)ccc21 (stereo unspecified)	2.7%	-8.8%	-0.3%	-12.2%	2.1%	8.91µM*
CC1CCCN(C(=O)C(Cc2ccccc2)n2cccc2)C1 (stereo unspecified)	-1.2%	-5.5%	-0.7%[46.1 µM]	-13.1%	14.1µM*	-2.2%
O=C(CN(Cc1cccs1)S(=O)(=O)c1ccc(S(=O)(=O)N2CCCCC2)cc1)Nc1ccccc1	-10.9%	-12.1%	-15.6%	-0.2%	-5.8%	8.7%
Cc1cc(C(=O)Nc2sc3c(c2C#N)CCCCC3)cs1	-5.8%	-16.0%	-29.3%[46.1 µM]	?	?	?
